Measurements: PubChem BioAssay AID624404 (Broad Institute, 2012)
Out of some 1,800 compounds screened, about 710 (39%) were called active. Another 28% or so got no clear call; they are omitted. Not all results are given here. Results with a measured potency or affinity are listed apart. Unmarked numbers belong to inactive results.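 The calls were made as follows: active = luciferase signal rise whose fitted curve crosses a set activity limit at or below the top valid tested dose; inconclusive = flat fit with 30 to 70% rise, or poor fit; inactive = signal falling, flat within 30%, or crossing above top dose.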

experiment: luciferase activators in glycosylation-insensitive reporter cells, dose response, counter-screen for N-linked glycosylation inhibitor project, D54 LucT cells, luminescence, cherry pick (AID 624404); conditions: D54 LucT luciferase reporter counterscreen, 24 h; series mostly up to 19.5 µM; activity increase (luciferase signal): at the top concentration;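 also: 0% = median neutral control signal and 100% = twice that signal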

| SMILES | activity increase (luciferase signal) |
| --- | --- |
| O=C(NCCN1C(=O)S/C(=C\c2cccc(Cl)c2Cl)C1=O)C1=COCCO1 | 34.6% |
| Cc1noc2ncnc(Sc3ccc(Cl)cc3)c12 | -4.08% |
| CCn1c(=O)cc(C(=O)OC)sc1=Nc1ccc(F)c(F)c1 | 10.2% |
| COC(=O)c1cc(=O)n(Cc2ccco2)c(=Nc2ccc(F)cc2)s1 | 8.46% |
| CCN(CC(=O)Nc1ccccc1OC)CC(=O)Nc1ccccc1-c1ccccc1 | 67.6% |
| COc1ccc(C(=O)NCCN(C)C)c2nc3ccccc3cc12 | 34% |
| CCCc1cc(C(=O)N/N=C/c2ccc(C)o2)c2ccccc2n1 | 2.39% |
| O=C(/C=C/c1ccc(-c2ccccc2[N+](=O)[O-])o1)c1ccc(Br)cc1 | 23.2% |
| N#Cc1cc2[nH]c3ccccc3c2[n+](-c2ccc([N+](=O)[O-])cc2)c1N | 4.59% |
| Cn1cnc([N+](=O)[O-])c1Sc1nc2ccccc2[nH]1 | -2.72% |
| CCN(CC)CCNc1ccc(CO)c2oc3ccccc3c(=O)c12 | 30.6% |
| CCN(CC)CCNc1ccc(CO)c2oc3cc(Cl)ccc3c(=O)c12 | 19.5% |
| CCn1c(=O)c2cc(C(=O)NCCN(C)C)sc2c2ccccc21 | 29.2% |
| Cn1nc(C(F)(F)F)c(/C=N/OC(=O)c2ccccc2Cl)c1SCc1ccc(Cl)cc1 | -3.74% |
| Cc1cc(C)nc(/N=C(\N)Nc2ccc(OCCC(C)C)cc2)n1 | -50.5% |
| CCCCc1ccc(N/C(N)=N/c2nc(C)cc(C)n2)cc1 | -16.7% |
| CC1CN(C(=O)/C=C/c2ccc([N+](=O)[O-])s2)CC(C)O1 (centres undefined) | 2.29% |
| O=C(/C=C/c1ccc([N+](=O)[O-])s1)N1CCCCC1 | -39.5% |
| COc1ccc(C=C(c2nc3ccccc3s2)c2nc3ccccc3s2)cc1O | -30.8% |
| COCC(=O)OC/C(O)=C(\C#N)c1nc2ccccc2[nH]1 | -10.2% |
| Cc1c(-c2cccc(Cl)c2)nc2ccccc2c1C(=O)OC/C(O)=C(\C#N)c1nc2ccccc2[nH]1 | 40.5% |
| CC(=O)Nc1cccc(-c2ccnc3c2CC(C(=O)NCc2ccco2)O3)c1 (centres undefined) | 12.1% |
| COc1ccc(NC(=O)C2Cc3c(-c4cccc(C(C)=O)c4)ccnc3O2)cn1 (centres undefined) | 50.2% |
| COc1ccc(CCCNC(=O)C2Cc3c(-c4cccc(C(C)=O)c4)ccnc3O2)cc1 (centres undefined) | 44.8% |
| COc1ccc(NC(=O)C2Cc3c(-c4ccc5c(c4)OCO5)ccnc3O2)cc1 (centres undefined) | 38.2% |

| SMILES | activity increase (luciferase signal) |
| --- | --- |
| CS(=O)(=O)Nc1cccc(NC(=O)C2Cc3c(-c4ccccc4)ccnc3O2)c1 (centres undefined) | -27.7% |
| COc1ccc(Nc2cc(C)nc3ccc(OC)cc23)cc1 | 1.85% |
| COc1ccc2nc(C)cc(Nc3ccc(N4CCOCC4)cc3)c2c1 | 24.5% |
| CN(C1=C(NC(=O)c2ccc(Cl)cc2)C(=O)c2ccccc2C1=O)c1ccccc1 | -0.769% |
| CC[C@@H]1CC=C[C@H]2[C@H]1C(=O)N(Cc1ccccc1)[C@H]2c1ccoc1 | 8.68% |
| O=C(OCn1ncc(Cl)c(Cl)c1=O)c1ccc(C(F)(F)F)cc1 | -6.69% |
| NC(=O)/C=C\C(=O)Nc1cccc(C(F)(F)F)c1 | 11.1% |
| C=CCOc1ccc(C2C(C#N)=C(N)N(Nc3ccccc3)C3=C2C(=O)CCC3)cc1OC (centres undefined) | 31.8% |
| COc1cc(-c2cc3nc(NCCOc4ccccc4)ccn3n2)cc(OC)c1OC | 30.5% |
| CCOC(=O)/C=C(\C)Sc1cc(=O)oc2ccccc12 | 15.5% |
| O=C(N=Nc1c(O)[nH]c2ccc(Br)cc12)c1cc(-c2cccs2)nc2ccccc12 | -65.6% |
| CCc1ccc(/C=N/NC(=O)c2cc(-c3ccncc3)nc3ccccc23)s1 | 16.7% |
| C=C(C)Cc1c(C)c(C#N)c2nc3ccccc3n2c1NCCCN(C)C | -13.5% |
| COc1ccc(CCCNC(=O)C2(C)Cc3c(-c4ccc5c(c4)OCO5)ccnc3O2)cc1 (centres undefined) | 0% |
| COc1cc(C2c3cc4c(cc3OC(Nc3ccc(C(=O)O)cc3)C2C)OCO4)cc(OC)c1OC (centres undefined) | 5.76% |
| Clc1cccc(Cl)c1Cn1cnc2c(NCc3ccco3)ncnc21 | -16.4% |
| CCN(CC)Cc1cc(Nc2c3ccccc3nc3c4ccccc4n(C)c23)cc(CN(CC)CC)c1O | 13% |
| Cc1ccc2cc(CN(CCCN(C)C)C(=O)NCc3ccccc3)c(=O)[nH]c2c1C | -11.8% |
| COc1ccc2[nH]c3c(N4CCC(O)(c5cccc(C(F)(F)F)c5)CC4)ncnc3c2c1 | 19.1% |
| COc1ccc(CN2C(=O)C(C)Nc3ncnc(N4CCc5ccccc5C4)c32)cc1 (centres undefined) | 14.3% |
| O=C(NCC1CCCO1)c1cc(-c2ccccc2)on1 (centres undefined) | 171% |
| Cc1nc2ccccc2c2oc(C(=O)NCCCN3CC(C)CC(C)C3)cc12 (centres undefined) | 20.9% |
| O=C1C=C(Nc2ccc(Cl)cc2Cl)CC(c2ccco2)C1 (centres undefined) | 27.5% |
| NC(=O)CC(NC(=O)Cc1ccc(Cl)cc1)c1ccc(NC2CCN(Cc3ccccc3)CC2)c([N+](=O)[O-])c1 (centres undefined) | 12.3% |
